# Sampled rows, rich in hits. Any-hit rate of the full collection: about 3.9%.
# SKKanGAS inh: S. pyogenes SKKanGAS growth inhibitors in kanamycin, primary screen, streptokinase expression inhibitor project, SKKanGAS strain, BacTiter-Glo luminescence | 6 h | inhibition, % at 7.5 µM | 300,000 compounds, 1.3% hits | AID 1662, 2009;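 active means mean replicate score, as percent of positive control median, at least 50; inconclusive means mean below 50 but one replicate at or above 50; inactive means mean and every replicate below 50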;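 further: strain carries kanamycin resistance gene driven by streptokinase promoter and grows in 40 µg/ml kanamycin; loss of luminescence reflects streptokinase promoter inhibition or plain growth inhibition; 0% = median of DMSO wells and 100% = positive control at its reference dose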
# Rtt109 Vps75: inhibitors of C. albicans Rtt109/Vps75 HAT, primary screen, biochemical, ThioGlo CoA-SH fluorescence, plate reader. purified Rtt109/Vps75, 4 h. 330,000 compounds, 0.16% hits. inhibition, % at 34.9 µM. AID 540336, 2011. Histone acetyltransferase RTT109 (Candida albicans (strain SC5314 / ATCC MYA-2876)), …;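 active means inhibition of at least 50% in every replicate; inconclusive means best replicate reaches 50% inhibition but some replicates fall short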
# Target sequence (Q5AAJ8 whole entry, looked up): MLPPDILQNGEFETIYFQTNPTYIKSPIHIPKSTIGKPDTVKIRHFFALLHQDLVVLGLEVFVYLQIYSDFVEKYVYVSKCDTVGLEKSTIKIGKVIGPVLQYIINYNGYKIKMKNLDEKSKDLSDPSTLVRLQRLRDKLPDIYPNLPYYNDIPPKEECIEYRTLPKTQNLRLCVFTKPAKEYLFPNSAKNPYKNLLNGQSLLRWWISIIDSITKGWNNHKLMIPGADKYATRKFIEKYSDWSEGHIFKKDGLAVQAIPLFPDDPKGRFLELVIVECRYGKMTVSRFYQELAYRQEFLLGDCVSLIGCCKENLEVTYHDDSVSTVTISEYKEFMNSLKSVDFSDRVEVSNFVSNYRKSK
# WT yeast gro inh: growth inhibition of WT strain, primary screen, mitochondrial fusion inhibitor project, WT and mutant strains, chemical genetic | mitochondrial fusion phenotypic screen | inhibition, % at 10 µM | 190,000 compounds, 2.1% hits; in the data active means inhibition above about 58%; tested in S. cerevisiae
# PHOSPHO1 block: PubChem AID 1565 | recombinant PHOSPHO1, absorbance phosphatase assay | inhibition, % at 13.3 µM | Phosphoethanolamine/phosphocholine phosphatase (Homo sapiens), Q8TCT1 | 290,000 compounds, 1.1% hits; in the data active means inhibition above about 60%
# Platelet DG rel: inhibitors of platelet dense granule secretion, primary screen, cell-based, MLPCN, human platelets; human platelet-rich plasma, SFLLRN dense granule ATP release, luminescence; inhibition, %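 (compounds screened at 7.5 µM in platelet-rich plasma)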; 300,000 compounds, 0.22% hits;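 active means mean replicate score, as percent of positive control, at or above 50; inconclusive means mean below 50 but at least one replicate at or above 50; inactive means mean and every replicate below 50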
# TPT1 inh: Candida albicans TPT1 enzyme inhibitors, primary screen, biochemical, fluorescence polarization | AID 1962, 2009 | recombinant caTPT1, FP RNA substrate dephosphorylation | inhibition, % at 5 µM | 300,000 compounds, 0.81% hits;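 active means inhibition above the mean of all tested compounds plus 3 SD, set per screening campaign, cut at about 24% in these data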;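 further: plate controls were DMSO alone for no effect and ferristatin control at 100 nM for full effect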
# Numbers without * were called inactive; ? = inconclusive; / = no result shown.
SMILES,SKKanGAS inh,Rtt109 Vps75,WT yeast gro inh,PHOSPHO1 block,Platelet DG rel,TPT1 inh
C[C@H](CO)N1C[C@H](C)[C@@H](CN(C)Cc2ccncc2)Oc2c(NS(=O)(=O)c3cn(C)cn3)cccc2C1=O,/,1,/,/,/,/
COc1ccc(-c2c3c([nH]c(=S)c2C#N)CCC3)cc1,/,10,14,55,/,/
CC(=O)Nc1ccc(C(=O)N(C)c2ccccc2)cc1,-1,-4,0,-12,77*,-4
Cc1ccc(NC(=O)NCC2CCN(Cc3cccc(Cl)c3)CC2)cc1Cl,12,13,82*,45,13,-2
COc1ccc(-c2nnc(SCC(=O)Nc3cc(C)on3)n2N)cc1OC,-2,-2,-5,75*,3,0
COC(=O)c1sc(S(=O)(=O)NC(Cc2ccccc2)C(=O)O)c(C(=O)OC)c1C (centres undefined),/,-6,/,/,/,/
CCCn1c(NC(=O)c2ccc(C)cc2)nc2ccccc21,44,3,2,21,-3,-2
CN1C(=O)/C(=C/c2ccc(OCc3ccc(F)cc3)cc2)NC1=S,-10,-1,/,2,0,0
Cc1cc(C)c2nc(NNC(=O)c3ccc(S(=O)(=O)N4CCCC(C)C4)cc3)sc2c1 (centres undefined),92*,3,4,11,3,1
Cc1c(C(=O)N(C)C)sc2nc(-c3ccccn3)[nH]c(=O)c12,0,-5,5,6,-1,-3
COc1cc(C)c(NC(=S)Nc2ccc(Cl)c(Cl)c2)cc1OC,4,4,80*,-8,-12,2
COc1ccc(C(CNC(=O)c2cc(S(=O)(=O)N3CCCC3)ccc2Cl)N2CCCC2)cc1 (centres undefined),/,17,/,/,/,/
O=C(N/N=C/c1cccc(F)c1)c1cc(-c2ccco2)nc2ccccc12,2,-2,60*,44,0,3
CCOC(=O)CSc1nc2sc3c(c2c(=O)[nH]1)CC(C)(CC)OC3 (centres undefined),-1,8,18,81*,1,-7
O=C(NCC1CCCO1)c1ccc(S(=O)(=O)Nc2ccccc2F)cc1 (centres undefined),-8,-1,/,/,5,-3
COc1cc(NC(=S)NC(=O)c2ccc(C)cc2C)ccc1NC(=O)c1cccs1,5,1,4,62*,0,1
O=C(C[n+]1cnn(CC(=O)c2ccc(Cl)cc2Cl)c1)c1ccc([N+](=O)[O-])cc1,93*,-6,-27,14,-1,0
COc1cccc(NC(=S)N(Cc2ccccn2)Cc2ccccc2Cl)c1,6,0,68*,1,-4,0
Cc1ccc(C)c(NC(=S)N(Cc2ccco2)C(C)c2cccs2)c1 (centres undefined),2,0,69*,-5,3,-1
CC(C)(C)OC(=O)N1Cc2[nH]c3ccccc3c2C[C@@H]1C(=O)O,/,0,/,/,/,/
COc1ccc2[nH]cc(C(=O)CCl)c2c1,-18,-1,/,30,1,4
O=C(Nc1ccccc1Cl)C1CC(=O)N(Cc2ccco2)C1 (centres undefined),/,-6,/,/,/,/
CCc1ccc(C(=O)Cc2cc3cccc(OC)c3oc2=O)cc1,2,-3,/,46,-2,-1
C=CCN(CC=C)C(=S)NC(=O)Cc1cccc2ccccc12,24,7,65*,-27,2,0
O=C(NNC(=O)c1cc2ccccc2cc1O)c1cccs1,1,1,/,27,8,-1
SMILES,SKKanGAS inh,Rtt109 Vps75,WT yeast gro inh,PHOSPHO1 block,Platelet DG rel,TPT1 inh
S=c1[nH]ncn1/N=C/c1ccc(N2CCOCC2)cc1,6,-14,6,88*,3,-1
Cn1cccc1C(=O)NC(=O)COC(=O)c1cc([N+](=O)[O-])ccc1Cl,-9,-2,-10,1,-6,1
CCCOc1ccc(-c2nc(OCC)c3ccccc3n2)cc1,-8,-5,60*,-5,0,2
CN1/C(=C/C(=O)C2CCC2)Sc2ccccc21,-4,-2,-13,13,8,1
CS(=O)(=O)N(Cc1cc2ccccc2[nH]c1=O)C1CCCCC1,-1,10,94*,-2,2,2
O=C(CSc1nc2ccccc2n1CC(=O)NCc1ccccc1)NCc1ccco1,-25,13,7,69*,-2,2
Cn1c(CNC(=O)c2ccco2)nnc1SCC(=O)Nc1cccc(Br)c1,-3,-6,-43,93*,-2,3
CCc1nnc(NC(=O)CSc2nnc(Cc3cccn3C)n2CCOC)s1,-2,1,11,-10,52*,-2
COc1ccc(NC(=S)NCCSc2ccc(Cl)cc2)c(OC)c1,7,16,73*,10,-4,-3
CC(C)(C)n1cnc2cc(NCc3ccc(Br)cc3)ccc21,17,5,/,32,-1,-1
CCN(CC)c1ccc(C(=S)N2CCN(c3ccccc3)CC2)cc1,-3,53*,24,74*,5,5
Cc1cc(C)cc(C(=O)NC(=S)Nc2ccc(Cc3ccncc3)cc2)c1,3,0,30,1,-2,4
NS(=O)(=O)c1cc(C(=O)OCC(=O)Nc2ccc3c(c2)OCO3)ccc1Cl,/,-3,/,/,/,/
CC(=O)Nc1cc(C)nn1-c1nc(C)cc(C)n1,3,2,-1,40,4,0
CCN1/C(=C/c2ccc3ccccc3[n+]2CCCS(=O)(=O)[O-])C=Cc2cc(C)ccc21,15,-5,/,-113,8,/
O=S(=O)(c1ccc(Br)cc1)c1nc(-c2ccco2)oc1NCCCn1ccnc1,/,8,/,/,/,/
CC(NS(=O)(=O)c1ccc2c(c1)oc(=O)n2C)c1ccccc1 (centres undefined),1,-6,/,25,-25,23
CCn1c(C)c(C(C)=O)c(N2CCN(c3ccc(F)cc3)CC2)nc1=S,-1,-24,12,102*,1,-6
CCOc1ccccc1-c1cc(C(=O)N/N=C/c2cccnc2)c2ccccc2n1,7,9,/,/,-7,-5
Cc1cccc(-c2noc(-c3ccc4c(c3)OCO4)n2)c1,1,0,13,28,20,-3
COc1cccc(CNC(=O)c2ccncc2)c1,-3,19,/,20,-3,-3
CC(C)[C@@H](C(=O)NCc1ccco1)N1C(=O)N2CCc3c([nH]c4ccccc34)[C@@]2(C)C1=O,-1,-7,/,3,2,-3
Nc1nonc1-n1nnc(C(=O)N/N=C/c2cc(Br)ccc2O)c1CNc1ccccc1,108*,4,/,28,0,7
Fc1ccc(-c2nnn3c2nc(NCc2ccccc2)c2ccccc23)cc1,0,2,/,42,0,3
O=C(NNC(=S)NC(=O)c1cccc([N+](=O)[O-])c1)c1ccc(O)cc1,0,/,/,-102,-6,4
